KDM4E inh = inhibitors of human JMJD2E histone demethylase. JMJD2E catalytic domain, FDH-coupled NADH fluorescence (FDH is formaldehyde dehydrogenase). Potency, µM (highest dose often 57.1 µM), for the others: at the highest dose activity change, negative = inhibition, hits mostly inhibitors. 1.6% of 230,000 active;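 also: potency is read from the fitted curve at half-maximal effect; 0% = wells with enzyme and -100% = buffer wells without enzyme; nearly all actives have a fitted effect of over 50% in size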
Target sequence (B2RXH2 1-337 limits assumed): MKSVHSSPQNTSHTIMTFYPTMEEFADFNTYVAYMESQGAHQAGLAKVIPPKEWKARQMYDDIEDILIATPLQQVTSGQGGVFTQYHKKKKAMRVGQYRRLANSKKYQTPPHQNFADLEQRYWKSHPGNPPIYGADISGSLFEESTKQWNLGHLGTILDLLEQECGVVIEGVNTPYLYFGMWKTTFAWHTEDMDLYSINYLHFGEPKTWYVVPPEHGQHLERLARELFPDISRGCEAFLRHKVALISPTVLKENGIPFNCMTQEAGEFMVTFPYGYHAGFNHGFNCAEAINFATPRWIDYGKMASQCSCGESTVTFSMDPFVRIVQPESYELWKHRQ
HPGD inh = HPGD (human) dehydrogenase inhibition | P15428 | purified HPGD, NADH fluorescence kinetic, PGE2 substrate | Potency, µM, without a hit: at the highest dose activity change, negative = inhibition, most hits filed as inhibitors | 4.3% of 150,000 active; also: potency is read from the fitted curve at half-maximal effect
Target sequence (P15428 whole entry, looked up): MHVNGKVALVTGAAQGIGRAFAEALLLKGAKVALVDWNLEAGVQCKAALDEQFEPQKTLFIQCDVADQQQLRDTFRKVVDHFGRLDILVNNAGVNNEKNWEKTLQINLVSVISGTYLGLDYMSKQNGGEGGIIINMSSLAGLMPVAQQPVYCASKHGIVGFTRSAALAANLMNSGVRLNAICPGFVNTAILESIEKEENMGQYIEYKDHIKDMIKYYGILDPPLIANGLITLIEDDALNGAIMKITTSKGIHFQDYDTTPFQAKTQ
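NADH formation kinetics: reaction with 30 uM PGE2 and 1 mM NAD+ (final), 20 nM enzyme, Tris-HCl pH 8 with Tween 20, after 15 min compound preincubation at room temperature. Fluorescence change, last versus first of five reads.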
ALDH1A1 block = blocks purified human ALDH1A1 activity; Purified ALDH1A1, NADH fluorescence, propionaldehyde substrate; Potency, µM (titrated, usually from 75.3 µM), without a hit: at the highest dose activity, negative = inhibition, actives largely listed as inhibitors; 7.3% of 220,000 active;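 also: potency is read from the fitted curve at half-maximal effect; plate controls were no enzyme wells and a reference inhibitor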
PNC assembly inh = blocks assembly of the perinucleolar compartment | PC3M PTB-GFP, PNC prevalence imaging, 16 h; stronger effect = lower value | activity change (PNC), negative = inhibition, % at 10 µM | 3.1% of 140,000 active | AID 2417;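 active = readout at or below -70, meaning at least 70% loss of cells showing the perinucleolar compartment, a nuclear body marking cancer cells; inconclusive = readout between -30 and a set limit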;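 also: plate controls were DMSO wells for no effect and camptothecin positive control wells for full effect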
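Read-out is percentage of cells bearing a perinucleolar compartment, from automated 20x imaging of fixed, Hoechst-stained PC3M PTB-GFP cells. Cells were seeded 4 h, then exposed 16 h to compound (23 nl of library stock) in duplicate plates.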
Numbers without * were called inactive; ? = inconclusive; · = not tested or not shown; [ ] = another dose, or the depositor's remark. Only some compounds are listed: those with a hit (about 11% of all), similar ones and a draw of the others. Unless noted, calls follow the shape of the dose curve; as a rule, active = well fitted inhibition curve with a large enough effect (not every such curve was filed as active); inconclusive = small, poorly fitted or top-dose-only effect, or another doubt; inactive = no such curve, though single readings can be large or run the other way. Unless noted, % is scaled to controls: 0 for no effect and ±100 for the full control effect.

SMILES	KDM4E inh	HPGD inh	ALDH1A1 block	PNC assembly inh
CCOC(=O)Cc1csc(NC(=O)CSc2cc(Cl)ccc2Cl)n1	5%	-4%	-9%	?
O=C(O)c1ccc(CSc2nnc(SCc3ccccc3)s2)cc1	3%	20µM*	-14%	7
COc1ccc(N2CCN(C3CC(=O)NC3=O)CC2)cc1 (stereo not given)	2%	·	7%	3
Cc1ccc(-c2nc3ccccc3c(=O)n2NC(=O)c2cccs2)cc1	-6%	-13%	?	-11
O=S(=O)(NCc1ccc(F)cc1)c1ccc2c(c1)OCCO2	-2%	-12%	-14%	54
CSc1nc2ccccc2c(=O)n1C1CCOC(C)(C)C1 (stereo not given)	0%	·	10%	·
C/C(N)=C(/C#N)C(=O)COC(=O)c1ccc(C)c(S(=O)(=O)N2CCCCC2)c1	6%	13µM*	?	-18
COc1ccc(CCN=C(C)C2=C(O)C(c3ccccc3)OC2=O)cc1OC (stereo not given)	3%	·	?	·
Nc1nccc(Nc2ccc(S(N)(=O)=O)cc2)n1	·	0%	10%[13.5 µM]	·
COc1ccc(OC)c(-c2csc(N(CC3CCCO3)C(=O)C3CCCCC3)n2)c1 (stereo not given)	-8%	·	6%	·
Cc1ccc(S(=O)(=O)NC(=O)Nn2c(C)nnc2C)cc1	4%	-8%	16%	-80*
CC(=C1C(=O)c2ccccc2C1=O)N1CCN(CCN=CC2=C(O)CC(C)(C)CC2=O)CC1	4%	-4%	14µM*	31
Fc1cccc(C2NC(=S)NC3=C2N2CCC3CC2)c1 (stereo not given)	3%	-4%	?	9
Cc1ccc(C(=O)O/N=C\c2ccc(N3CCCCC3)c([N+](=O)[O-])c2)cc1	-2%	-16%	1.4µM*	?
O=C(/C=C/c1ccccc1)NCCSCc1ccc(Cl)cc1	-7%	-11%	0%	-5
COc1ccc(CN(Cc2cc3cc4c(cc3[nH]c2=O)OCO4)C(=O)NC2CCCCC2)cc1	?	?	?	-97*
CN(C)c1ccc(C(=O)OCC(=O)NC2CCCCCC2)cc1	?	·	6%	·
COc1ccc(CNC(=S)NCc2ccc(OC)cc2)cc1	-3%	·	20µM*	·
CCCCOC(=O)Cc1c(O)c2ccccc2[nH]c1=O	?	·	?	9
O=C(c1ccc(F)cc1)c1ccc(N2CCCC2)cc1	?	28µM*	20µM*	35
O=C(NC1CC1)c1cccc(Nc2ccc(-c3ccc4c(c3)OCCO4)nn2)c1	-5%	28µM*	?	6
O=C(CSc1ccccc1C(=O)O)NCC1CCCCC1	-28%	·	?	·
Cc1c(C(=O)NCCSCc2ccco2)cccc1[N+](=O)[O-]	1%	-20%	-5%	-20
Cc1cccc2sc(NS(C)(=O)=O)nc12	3%	·	13%	·
COC(=O)[C@@]1(Cc2ccc(OC)cc2)[C@H]2c3cc(C(=O)N(C)C)n(CCSCCO)c3C[C@H]2CN1C(=O)c1ccccc1	-8%	-13%	-14%	6
SMILES	KDM4E inh	HPGD inh	ALDH1A1 block	PNC assembly inh
O=C(NCCCN1CCCC1=O)c1ccc2c(=O)n(-c3ccc(F)cc3)c(=S)[nH]c2c1	?	·	14µM*	·
Cc1nc(S/C(=C/c2ccc(OCc3ccc(C(=O)O)cc3)cc2)C(=O)O)n[nH]1	?	·	-3%	·
O=C(CSc1nc2ccccc2s1)N/N=C/c1ccco1	-2%	-5%	20µM*	6
CCOC(=O)C1=C(c2ccccc2)OC(N)=C(C#N)C1c1ccc(Cl)s1 (stereo not given)	?	-12%	1.8µM*	-21
C/C(=N\Nc1ccc(S(=O)(=O)N2CCOCC2)cc1[N+](=O)[O-])C(C)C	1%	·	18µM*	·
CCOc1ccc(S(=O)(=O)NCCSCc2ccco2)cc1	-1%	-22%	2.8µM*	?
C[C@@H](CSC(=N)N)C(N)=O	·	-4%	6%[13.5 µM]	·
CN(C)c1ncc2nc(-c3cccs3)c(=O)n(C)c2n1	·	·	7%	·
Cc1ccc(/C=N/n2c(-c3ccncc3)n[nH]c2=S)s1	-17%	·	·	·
NNc1nc(-c2ccccc2Cl)nc2sc3c(c12)CCCC3	?	13µM*	?	0
COc1ccc(OC)c(S(=O)(=O)N2CCC(C(=O)N3CCc4ccccc4C3)CC2)c1	1%	22µM*	?	3
S=c1nc(-c2ccccc2Br)[nH][nH]1	14µM*	13µM*	10µM*	?
O=C(N/N=C/c1ccc(OCC(=O)N2CCCCC2)cc1)c1ccccc1O	-17%	22µM*	-6%	-9
CC1CCCC(C)N1c1nnc(N)s1 (stereo not given)	-5%	28µM*	18%	51
CC1CCN(c2nc3c(c(=O)[nH]c(=O)n3C)n2CC(C)CSc2nnnn2-c2ccccc2)CC1 (stereo not given)	2%	-5%	20µM*	7
O=c1oc2cc(Oc3c([N+](=O)[O-])cc(C(F)(F)F)cc3[N+](=O)[O-])ccc2c2c1CCCC2	?	?	?	46
CCOC(=O)NC(=O)/C(C#N)=C/c1ccc(N(C)C)cc1	-15%	·	13µM*	·
Nc1nonc1C(=O)N/N=C/c1ccc(-c2ccc(Cl)c(C(=O)O)c2)o1	?	·	4µM*	·
O=C(NCCSc1ccccc1)c1ccccc1Cl	-5%	13µM*	-7%	32
O=C(CSc1ncn[nH]1)NC1CC2CCC1C2 (stereo not given)	-6%	16µM*	?	32
Cc1ccc(C(C)C)c(OCC(=O)NN=C2CCCC2)c1	36%	·	-12%	·
CNC(=O)COC(=O)c1cc(SC)ccc1Cl	?	·	5%	·
CC(C)Cn1c(-c2nn(C)cc2Cl)n[nH]c1=S	3%	-22%	8%	23
O=C(CN1CCCCCCC1)Nc1cccc(Cl)c1Cl	12%	·	-5%	·
O=C(NNC(=S)Nc1ccccc1)c1ccncc1	-5%	-11%	?	-12
SMILES	KDM4E inh	HPGD inh	ALDH1A1 block	PNC assembly inh
Fc1ccc(/C=N/n2cnn(Cc3ccccc3Cl)c2=S)cc1	-18%	·	20µM*	·
COc1ccc(-c2nn(CCC(=O)O)cc2/C=C2\SC(N)=NC2=O)cc1OC	0%	3.2µM*	1%	-25
CCN(CC)CC[n+]1ccc2c(C)c3[nH]c4ccccc4c3c(C)c2c1	·	-6%	2%[13.5 µM]	·
O=C(CSc1nnc(-c2ccc(Cl)cc2)n1Cc1ccco1)c1cccs1	7%	-8%	?	?
Cc1cc(/C=N/NC(=O)Cn2c3ccccc3c(=O)c3ccccc32)c(C)n1-c1ccc(Cl)cc1	?	?	?	-88*
CCCCc1c(O)n(-c2ccccc2)[nH]c1=O	·	-10%	0%	·
Cc1[nH]c2ccccc2c1C(=O)CSC(=S)N(C)C1CCCCC1	6%	-7%	?	?
CC(=O)c1ccc(N=c2scc(C)n2C(C)C)cc1	-4%	·	4%	·
